In PubChem BioAssay (NCATS):
Inconclusive results are not listed. The source made the active and inactive calls. The call rests on the fitted dose curve; in most records, active means well fitted curve in the direction sought with a large enough effect; inconclusive means small, poorly fitted or top-dose-only effect, or another doubt; inactive means no such curve, though single readings can be large; an effect the other way counts as inactive or inconclusive.

Assays:
[1] = biological target: Glutathione peroxidase 1 (Homo sapiens) (UniProt P07203); test: Primary qHTS Assay for Inhibitors of Recombinant Selenoprotein Glutathione Peroxidase 1 (GPX1) (AID 1845191); further: nearly all actives have a fitted effect of over 65% in size; further: potency means the concentration at half of the fitted maximal effect
Procedure, shortened: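 10 nM GPX1 + cpd, 30 min RT; start w/ 1 mM GSH, 0.5 mM cumene hydroperoxide, 0.5 mM NADPH, 100 nM GR, 0.01% BSA; buffer 50 mM Tris-HCl pH 7.5, 2 mM EDTA, 150 mM NaCl; Fl 340/450, 0 & 15 min.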

[2] = biological target: Phospholipid hydroperoxide glutathione peroxidase GPX4 (Homo sapiens) (UniProt P36969); test: Primary qHTS Assay for Inhibitors of Recombinant Selenoprotein Glutathione Peroxidase 4 (GPX4) (AID 1845192); further: nearly all actives have a fitted effect of over 65% in size; further: potency means the concentration at half of the fitted maximal effect
Procedure, shortened: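 NADPH consumption, followed by fluorescence at 340/450 nm between 0 and 15 min, reports GPX4 activity via coupled glutathione reductase (100 nM). Enzyme 200 nM was pre-exposed to compound 30 min; 0.5 mM cumene hydroperoxide and 1 mM GSH served as substrates.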

[3] = Quantitative High-Throughput drug screen in 47 multiple myeloma cell lines against the NCATS MIPE library collection: FR4_PLB cell viability assay (AID 1918924; further: nearly all actives have a fitted effect of over 35% in size)
Procedure, shortened: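 Primary qHTS used for cherry-picking: cells at 500/well, library compounds for 48 h (37C, 5% CO2), luminescent ATP assay.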

[4] = Quantitative High-Throughput drug screen in 47 multiple myeloma cell lines against the NCATS MIPE library collection: Delta47_JCRB cell viability assay (AID 1918925; further: nearly all actives have a fitted effect of over 45% in size; further: potency means the concentration at half of the fitted maximal effect)
Procedure, shortened: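 Inhibition of cell viability is measured here. Each line was plated at 500 cells per well, treated with MIPE 4.0 drugs, kept 48 hours at 37C, then assayed for ATP content by CellTiter-Glo luminescence.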

[5] = biological target: Luciferin 4-monooxygenase (Photinus pyralis) (UniProt P08659); test: Primary firefly luciferase (FLuc) qHTS assay for identification of artifact compounds. (AID 1845220); conditions: outcome: dose series up to 54.1 µM; further: nearly all actives have a fitted effect of over 60% in size
Procedure, shortened: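 Cell-free, 1536-well qHTS. Buffer pH 7.6 with 0.01% Tween-20 and 0.05% BSA; 10 uM D-luciferin, 10 uM ATP; 10 nM P. pyralis luciferase; luminescence after 5 min.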

[6] = Primary fluorescence-based thiol-reactive (MSTI) qHTS assay for identification of artifact compounds. (AID 1845221);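 further: series mostly up to about 54 µM; thiol-reactive compounds lower the probe fluorescence signal; nearly all actives have a fitted effect of over 65% in size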
Procedure, shortened: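 One-hour, room-temperature, dark incubation of compound with 4 uM MSTI in PBS (pH 7.4, 2% DMSO) precedes a fluorescence read at 525 nm excitation, 598 nm emission; Hill-equation fitting yields concentration-response values.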

[7] = test system: Nanoluciferase (engineered Oplophorus gracilirostris luciferase); test: Primary Nanoluciferase (NLuc) qHTS assay for identification of artifact compounds. (AID 1845222); further: series mostly up to about 54 µM
Procedure, shortened: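 Compounds are pinned into diluted (1:55) conditioned medium of NLuc-expressing S16 cells and held 15 min at room temperature protected from light. Nano-Glo substrate follows, and luminescence is read 5 min later.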

[8] = Primary redox qHTS assay for identification of artifact compounds. (AID 1845223)
Procedure, shortened: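 Amplex Red (25 uM) and HRP (250 mU/mL) in HBSS, with compounds for 15 min, then 250 uM DTT for 30 min, room temperature, dark. Fluorescence 525/598 nm read; normalized to DMSO and 10 uM DA3003; Hill fit.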

Measured: Potency

Chain of Glutathione peroxidase 1 (Homo sapiens) (P07203 whole entry, looked up): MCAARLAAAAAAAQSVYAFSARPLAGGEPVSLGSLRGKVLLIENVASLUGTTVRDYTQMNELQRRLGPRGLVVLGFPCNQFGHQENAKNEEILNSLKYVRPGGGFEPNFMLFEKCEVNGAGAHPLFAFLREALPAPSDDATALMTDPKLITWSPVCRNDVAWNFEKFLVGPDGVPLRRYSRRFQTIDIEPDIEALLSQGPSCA
Chain of Phospholipid hydroperoxide glutathione peroxidase GPX4 (Homo sapiens) (P36969 whole entry, looked up): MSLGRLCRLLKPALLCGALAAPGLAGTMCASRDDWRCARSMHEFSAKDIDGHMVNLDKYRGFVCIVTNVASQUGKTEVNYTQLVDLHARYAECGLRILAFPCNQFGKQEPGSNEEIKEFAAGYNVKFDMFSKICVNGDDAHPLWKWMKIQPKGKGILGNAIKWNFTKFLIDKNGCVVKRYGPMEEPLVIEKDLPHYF

C#CCN(C)[C@H](C)Cc1ccccc1
inactive: [1] | [2] | [3] | [4]

O=C(O)C(=O)c1cn(Cc2ccccc2)c2ccc(-c3ccc(OC(F)(F)F)cc3)cc12
active: [2] 9.04 µM | [4] 20.9 µM
inactive: [1] | [5] | [6] | [7] | [8] | [3]

CNC(=O)N1N=C(c2ccc(N)cc2)c2cc3c(cc2CC1C)OCO3 (stereo not given)
active: [4] 1.48 µM
inactive: [1] | [2] | [5] | [7] | [8]

Cc1cc(SCc2sc(-c3ccc(C(F)(F)F)c(F)c3)nc2C)ccc1OCC(=O)O
inactive: [2] | [6] | [7] | [3]
active: [1] 12.8 µM

Oc1ccccc1-c1ccccc1
inactive: [1] | [2]

CCN(CC)C(=O)N[C@@H]1C=C2c3cccc4[nH]cc(c34)C[C@@H]2N(C)C1
inactive: [1] | [2]

CNC(=O)c1ccc(N2C(=S)N(c3ccc(C#N)c(C(F)(F)F)c3)C(=O)C23CCC3)cc1F
active: [4] 4.18 µM
inactive: [1] | [2] | [5] | [6] | [7] | [8] | [3]
